Source: PubChem BioAssay (National Center for Advancing Translational Sciences (NCATS))
Shown are actives, neighbours in structure and some others; about 9.2% of the full set was active somewhere.
FLuc modulator = qHTS profiling assay for firefly luciferase inhibitor/activator using purifed enzyme and Km concentrations of substrates (counterscreen for miR-21 project). Potency, µM (top dose mostly 57.5 µM), for inactives: top-dose activity change, negative = inhibition, usual class: inhibitors. 6.9% of 360,000 active. Luciferin 4-monooxygenase (Photinus pyralis), P08659. purified FLuc, Km substrates, luminescence inhibition;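 note: plate controls were vehicle for no effect and reference inhibitor for full effect; nearly all actives have a fitted effect of over 55% in size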
Target sequence (P08659 whole entry, looked up): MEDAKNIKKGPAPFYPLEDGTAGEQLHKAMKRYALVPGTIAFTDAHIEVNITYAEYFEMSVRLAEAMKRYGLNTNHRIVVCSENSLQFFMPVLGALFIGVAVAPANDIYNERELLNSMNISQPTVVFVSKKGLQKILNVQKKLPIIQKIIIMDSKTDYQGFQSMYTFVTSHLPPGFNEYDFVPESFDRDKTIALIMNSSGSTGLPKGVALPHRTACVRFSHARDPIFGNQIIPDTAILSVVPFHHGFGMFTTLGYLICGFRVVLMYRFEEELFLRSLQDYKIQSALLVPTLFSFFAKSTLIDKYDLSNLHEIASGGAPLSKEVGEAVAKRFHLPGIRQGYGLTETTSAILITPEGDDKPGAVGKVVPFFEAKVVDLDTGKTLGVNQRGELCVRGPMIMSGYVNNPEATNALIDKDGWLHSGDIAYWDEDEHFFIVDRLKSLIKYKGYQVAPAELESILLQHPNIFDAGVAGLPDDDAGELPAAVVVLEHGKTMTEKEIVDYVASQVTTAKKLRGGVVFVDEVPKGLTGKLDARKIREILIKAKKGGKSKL
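Purified P. pyralis luciferase, 10 nM final, with Km-level 10 uM D-luciferin and 10 uM ATP in 50 mM Tris acetate pH 7.5, 10 mM Mg acetate, 0.01% Tween-20, 0.05% BSA; 6-point qHTS titration about 60 µM downward; luminescence read.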
Rab9 promoter act = qHTS Assay for Rab9 Promoter Activators; Huh7 Rab9 promoter-luciferase reporter, luminescence, 24 h; Potency, µM (titrated, usually from 9.22 µM), without a hit: at the top dose activation, negative = inhibition, most hits filed as activators; 2.8% of 320,000 active; AID 485297, 2010; note: % of control where 0% means no effect; nearly all actives have a fitted effect of over 60% in size
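Steps: seed 1500 Huh7 Rab9-luc cells per well, rest 2 h at 37 °C; add compound in DMSO; incubate 24 h; add luciferase reagent, 10 min ambient; read luminescence.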
SMN2 splice enh = qHTS Assay for Enhancers of SMN2 Splice Variant Expression | Potency, µM (top dose mostly 46.1 µM), for inactives: at the highest dose activity change, positive = activation, hits mostly activators | AID 1458, 2008 | HEK293 SMN2-luciferase splicing reporter, luminescence, 30-36 h | 2.8% of 210,000 active; note: % of control where 0% means no effect; nearly all actives have a fitted effect of over 55% in size
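HEK293 cells carry an SMN2 […]–luciferase reporter in which exon 7 inclusion puts luciferase in frame. Cells were plated 10-12 h before compound addition, then incubated 30-36 h at 37C. ONE-Glo luminescence was read; sodium butyrate at 4.5 mM final served as control.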
ELG1 genotox = qHTS screen for small molecules that induce genotoxicity in human embryonic kidney (HEK293T) cells expressing luciferase-tagged ELG1. HEK293T ELG1-luciferase reporter, luminescence, 16 h. Potency, µM (series often up to 46 µM), for the others: at the top dose activity change, positive = activation, actives largely listed as activators. 1.3% of 330,000 active. AID 504466, 2011; note: % of control where 0% means no effect; nearly all actives have a fitted effect of over 60% in size
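Screening used a luciferase reporter fused to human ELG1 in HEK293T cells. Luminescence was read on a CCD plate imager after 16 hr exposure and 30 min ONE-Glo incubation.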
ELG1 repair inh = qHTS screen for small molecules that inhibit ELG1-dependent DNA repair in human embryonic kidney (HEK293T) cells expressing luciferase-tagged ELG1; HEK293T ELG1-luciferase reporter, luminescence, 16 h; DNA damage induced by 5-fluorouridine; Potency, µM (highest dose often 46.1 µM), for inactives: at the top dose activity change, negative = inhibition, actives largely listed as inhibitors; 2.3% of 330,000 active; note: % is set by controls: 0 for no effect and ±100 for the full control effect; nearly all actives have a fitted effect of over 55% in size
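HEK293T cells expressing luciferase-tagged ELG1 (2,000/well) received 5-Fluorouridine plus compound or DMSO for 16 hr at 37 °C. Luciferase was read by ONE-Glo luminescence after 30 min at room temperature.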
NPC1 prom act = qHTS Assay for NPC1 Promoter Activators; Huh7 NPC1 promoter luciferase reporter, 24 h; Potency, µM (series often up to 9.22 µM), for inactives: at the top dose activation, hits mostly activators; 2.4% of 320,000 active; note: % of control where 0% means no effect; nearly all actives have a fitted effect of over 60% in size
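Readout is luciferase luminescence, reflecting NPC1 promoter activation in stably transfected Huh7 cells after 24 h compound exposure at 37 °C in reduced-serum medium with 10% FBS.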
Starred values were filed as active, the others as inactive; ? = inconclusive; nt = no result shown; [ ] = another dose, or the depositor's remark. Calls come from the whole dose curve; as a rule, active = well fitted curve in the direction sought with a large enough effect; inconclusive = small, poorly fitted or top-dose-only effect, or another doubt; inactive = no such curve, though single readings can be large; an effect the other way counts as inactive or inconclusive. Potency is the fitted concentration of half-maximal effect.

SMILES	FLuc modulator	Rab9 promoter act	SMN2 splice enh	ELG1 genotox	ELG1 repair inh	NPC1 prom act
COCCN(C(=O)c1cc(Cl)nc2ccccc12)c1c(N)n(Cc2ccccc2)c(=O)[nH]c1=O	0%	-3%	nt	-5%	?	-8%
Cc1cccc(/C(N)=N/OC(=O)CCc2ccccc2)c1	21µM*	?	nt	13%	?	19%
O=C(Nc1ccc(N2CCOCC2)cc1)c1nc2ccccc2s1	0.24µM*	0.1µM*	nt	?	?	0.1µM*
NS(=O)(=O)c1ccc(NC(=O)CSc2nnc(NC3CC3)s2)cc1	-1%	1%	nt	-1%	?	-3%
C/C(=N\NC(=O)c1ccc(Cl)cc1)c1cccnc1	17µM*	?	nt	?	?	?
O=C(NC1CCCC1)c1n[nH]c2ccccc12	24µM*	2.8µM*	nt	?	?	3.2µM*
CCCC(=O)N1c2ccccc2[C@@H](N(C(C)=O)c2ccccc2)C[C@H]1C	1%	5%	6%	0%	7%	-2%
CC(=O)C1=NN(c2ccccc2)C(c2ccc3c(c2)OCO3)N1c1ccccc1 (stereo not given)	0%	-11%	-5%	10%	?	-3%
O=C(COC(=O)CCC(=O)c1ccc(F)cc1)Nc1ccc(Cl)cn1	nt	nt	nt	-1%	?	nt
Cc1ccc(C(=O)/C=C/c2ccco2)c(O)c1	9.5µM*	0%	15%	?	?	-2%
CC1(C)OC(=O)C(=NNc2ccc(Br)cc2)C(=O)O1	19µM*	-4%	-29%	2%	?	-2%
COc1ccccc1NC(=O)CSc1nc2c(oc3ccccc32)c(=O)n1Cc1ccco1	7%	nt	-12%	nt	nt	nt
O=C(Nc1ccc(NC(=O)c2cccs2)cn1)c1ccccc1	5.4µM*	1.1µM*	16µM*	?	?	2.2µM*
Cc1cc(C(=O)CN2C(=O)CCC2=O)c(C)n1Cc1ccccc1	?	1%	-43%	?	?	-6%
Cc1nc2c(N=Nc3ccccc3F)c(N)nn2c(N)c1C#N	?	?	11%	-1%	4%	?
O=C(c1cnccn1)N1CCC2(CC1)CN(c1ccccn1)C2	nt	nt	-11%	nt	nt	nt
O=C(CSCc1ccco1)N1CCc2ccccc21	9.5µM*	3.5µM*	nt	?	?	2.8µM*
Cc1cccc2nc(CNC(=O)CC3C(=O)NCCN3Cc3cccc(F)c3)cn12 (stereo not given)	3%	1%	nt	-6%	13%	-1%
Cc1cc(C)cc(-n2ccnc2SCC(=O)Nc2cccc3ccccc23)c1	-15%	nt	nt	nt	nt	nt
COc1ccc(-c2c[n+](CC(=O)c3ccccc3)c3n2CCCCC3)cc1	0%	-11%	nt	-4%	15µM*	-3%
Cc1ccc(S(=O)(=O)c2cn(CC(=O)Nc3ccc4c(c3)OCO4)c3ccc(F)cc3c2=O)cc1	3%	nt	2%	nt	nt	nt
COc1ccc(-c2cc3c(=O)n(CC(=O)NCc4ccc(C)cc4)ncn3n2)cc1	-17%	16%	nt	?	?	3%
Cc1nc(SCc2ccccc2)nc2c1CCC2	17µM*	?	11µM*	?	?	?
CC(C)Oc1ccc(C(=O)Nc2nnc3n2CCS3)cc1	11µM*	nt	nt	nt	nt	nt
CCOc1ccc(CC(=O)NNC(=O)NC2CCCCC2)cc1	-2%	2%	2%	2%	9%	1%
SMILES	FLuc modulator	Rab9 promoter act	SMN2 splice enh	ELG1 genotox	ELG1 repair inh	NPC1 prom act
CCOC(=O)c1c(C)[nH]c(C(=O)OCc2ccc(F)cc2)c1C	4.8µM*	1.6µM*	nt	15µM*	?	2.2µM*
CCOC(=O)c1c(NC(=O)CSc2cn(CCNC(=O)c3ccc(OC)cc3)c3ccccc23)sc2c1CCC2	-11%	nt	-3%	nt	nt	nt
COCc1cc(C)nc(N/N=C/c2ccc(-c3ccc(Cl)cc3[N+](=O)[O-])o2)c1C#N	-10%	4µM*	-3%	-1%	-8%	0%
CCN(CC)c1ccc(NC(=O)c2ccco2)cc1	3µM*	?	3.2µM*	1.8µM*	?	1.6µM*
O=C(Nc1ccccc1OC(=O)c1ccc(Cl)cc1)c1ccc(Cl)cc1	-10%	3.2µM*	31%	16%	?	?
CCc1ccc(C(=O)CN2CCSC2=N)cc1	3µM*	0.71µM*	?	?	?	1.6µM*
Cc1ccc2[nH]c(C(=O)N/N=C/c3ccccc3O)c(C)c2c1	-19%	-34%	nt	?	2.3µM*	-10%
CCOc1cc(/C=N/Nc2cccc(C(=O)O)c2)ccc1OCC(=O)N1CCCCC1	21µM*	4.5µM*	11µM*	?	?	4µM*
O=c1c2ccccc2nnn1COc1ccc(F)cc1Cl	?	2.5µM*	?	?	?	?
O=C(N/N=C/c1cccc(O)c1)c1ccc2c(c1)OCCO2	1.7µM*	-1%	nt	?	?	?
Cc1ccc(NC(=O)c2cc(CN3CCOCC3)on2)cc1Cl	-15%	nt	nt	nt	nt	nt
C[C@@]12C(=O)N(CC3CC3)CC(=O)N1[C@H](/C=C/c1ccccc1)[C@@H]1C(=O)N(c3ccccc3)C(=O)[C@@H]12	-4%	-20%	nt	0%	3%	-2%
COc1ccc(NC(=O)c2c(Cl)n(C)c3ccccc23)cc1	9.5µM*	28%	?	17%	?	28%
CCOc1cccc(CC(=O)N2CCc3c([nH]c4ccccc34)C2c2ccc(SC)cc2)c1OCC (stereo not given)	1%	nt	22%	nt	nt	nt
Cc1ccc(NC(=O)c2cccc(S(=O)(=O)N(C)c3ccccc3)c2)cc1S(=O)(=O)N1CCOCC1	-1%	-10%	-37%	-4%	13µM*	-1%
O=C(c1ccco1)N1CCN(C(=O)c2cc(-c3ccccc3)nc3ccccc23)CC1	6.7µM*	4%	8%	0%	?	10%
NC(=O)C1Cc2ccccc2CN1C(=O)c1cc(C2CC2)nn1-c1ccccc1 (stereo not given)	nt	nt	nt	-3%	?	nt
Cc1ccc(-c2cn3nc(-c4ccccc4)c(-c4ccccc4)nc3n2)cc1	-13%	2%	nt	0%	0%	4%
O=C(Nc1ccc2[nH]c(=S)sc2c1)Nc1ccccc1F	21µM*	0.13µM*	nt	0.58µM*	?	0.11µM*
Cc1ccc(C(=O)N/C(=C\c2ccc(Br)cc2)c2nc(=S)[nH][nH]2)cc1	?	2%	-7%	3%	?	-3%
COc1cccc(NC(=O)/C=C/c2ccccc2[N+](=O)[O-])c1	5.4µM*	4µM*	3.2µM*	?	?	?
